8 compounds from PubChem BioAssay (EPA / NIEHS) can be followed below.

The target in experiment [1] is Nuclear receptor subfamily 1 group I member 3 (Homo sapiens) (UniProt Q14994). Briefly: ATG_CAR_TRANS: Attagene TRANS-FACTORIAL HepG2 Assay for human Constitutive Androstane Receptor (CAR) (AID 2282969).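 Also: activators raise reporter mRNA above DMSO so AC50 marks induction.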 Conditions: HepG2 Attagene TRANS-FACTORIAL CAR reporter. The method in brief:
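HepG2 cells transiently transfected with GAL4-UAS reporter units; TRANS format reads activity of exogenous chimeric NR-Gal4 protein. After 24 h dosing, reporter mRNA quantified by RT-PCR, 6-FAM labelling and capillary electrophoresis; gain of signal fitted against DMSO.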

The nature of experiment [2]: ATG_GAL4_TRANS: Attagene TRANS-FACTORIAL HepG2 Assay for GAL4 (Internal Marker) (AID 2282976). Conditions: HepG2 Attagene TRANS GAL4 internal marker reporter. The method in brief:
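Background-control readout: GAL4-UAS reporter transcript in transiently transfected HepG2 cells after 24 h compound exposure. Measured by RT-PCR, 6-FAM primer extension, HpaI digest and capillary electrophoresis; gain-of-signal fit versus DMSO.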

The target of experiment [3] is Oxysterols receptor LXR-beta (Homo sapiens) (UniProt P55055). Briefly: ATG_LXRb_TRANS: Attagene TRANS-FACTORIAL HepG2 Assay for human Liver X Receptor beta (LXRb) (AID 2282981). Conditions: HepG2 Attagene TRANS GAL4-LXRb reporter, mRNA. The method in brief: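 HepG2 cells transiently transfected with GAL4-UAS reporter units for chimeric NR-Gal4 proteins, dosed for 24 h. Reporter transcripts measured by RT-PCR and capillary electrophoresis; gain-of-signal fitting relative to DMSO.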
Chain of Oxysterols receptor LXR-beta (Homo sapiens) (P55055 whole entry, looked up, the tested form may be a part): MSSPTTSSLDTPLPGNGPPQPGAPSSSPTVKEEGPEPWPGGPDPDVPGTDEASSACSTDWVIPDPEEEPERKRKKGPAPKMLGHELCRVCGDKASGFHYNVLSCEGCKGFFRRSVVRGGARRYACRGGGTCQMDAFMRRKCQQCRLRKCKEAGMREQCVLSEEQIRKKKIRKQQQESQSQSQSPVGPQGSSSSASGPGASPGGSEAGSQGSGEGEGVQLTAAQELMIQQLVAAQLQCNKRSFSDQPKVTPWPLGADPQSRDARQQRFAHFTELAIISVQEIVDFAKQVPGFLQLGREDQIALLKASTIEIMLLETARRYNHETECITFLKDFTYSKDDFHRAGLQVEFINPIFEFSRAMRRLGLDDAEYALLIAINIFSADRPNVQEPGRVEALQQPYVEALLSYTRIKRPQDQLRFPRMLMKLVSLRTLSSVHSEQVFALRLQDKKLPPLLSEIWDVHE

In experiment [4] the target is Nuclear receptor subfamily 4 group A member 2 (Homo sapiens) (UniProt P43354). In words: ATG_NURR1_TRANS: Attagene TRANS-FACTORIAL HepG2 Assay for human Nuclear Receptor Related Protein 1 (NURR1) (AID 2282985). To be noted: HepG2 Attagene TRANS reporter, mRNA readout. The method in brief: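 HepG2 cells transiently transfected with NURR1-Gal4 chimera and GAL4-UAS reporter units; after 24 hr compound exposure, reporter mRNA quantified by RT-PCR and capillary electrophoresis; gain of signal fitted against DMSO.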
Chain of Nuclear receptor subfamily 4 group A member 2 (Homo sapiens) (P43354 whole entry, looked up, the tested form may be a part): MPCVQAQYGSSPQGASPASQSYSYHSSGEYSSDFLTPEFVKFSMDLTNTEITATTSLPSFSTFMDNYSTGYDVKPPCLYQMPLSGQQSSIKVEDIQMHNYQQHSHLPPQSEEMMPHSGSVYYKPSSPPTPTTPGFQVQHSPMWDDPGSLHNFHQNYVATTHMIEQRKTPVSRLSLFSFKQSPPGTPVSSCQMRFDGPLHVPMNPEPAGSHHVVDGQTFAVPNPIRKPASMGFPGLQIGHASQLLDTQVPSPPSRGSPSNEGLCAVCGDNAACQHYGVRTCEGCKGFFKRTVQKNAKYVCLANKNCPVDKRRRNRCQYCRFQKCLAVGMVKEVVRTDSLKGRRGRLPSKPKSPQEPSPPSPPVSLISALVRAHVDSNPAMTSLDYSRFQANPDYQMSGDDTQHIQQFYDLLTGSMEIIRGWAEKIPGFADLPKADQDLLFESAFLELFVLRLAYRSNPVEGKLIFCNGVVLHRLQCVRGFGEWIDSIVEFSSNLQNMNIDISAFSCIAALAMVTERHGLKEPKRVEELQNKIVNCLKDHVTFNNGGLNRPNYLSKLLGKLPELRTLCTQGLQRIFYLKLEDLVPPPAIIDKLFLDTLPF

The target in experiment [5] is Retinoic acid receptor RXR-alpha (Homo sapiens) (UniProt P19793). In words: ATG_RXRa_TRANS: Attagene TRANS-FACTORIAL HepG2 Assay for human Retinoid X Receptor alpha (RXRa) (AID 2283012). Summed up: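 HepG2 cells transiently transfected with GAL4-UAS reporter units and chimeric RXRa-Gal4 protein, treated 24 h. Reporter mRNA measured by RT-PCR, fluorescent labelling, HpaI digestion and capillary electrophoresis. Induction fitted against DMSO.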
Chain of Retinoic acid receptor RXR-alpha (Homo sapiens) (P19793 whole entry, looked up, the tested form may be a part): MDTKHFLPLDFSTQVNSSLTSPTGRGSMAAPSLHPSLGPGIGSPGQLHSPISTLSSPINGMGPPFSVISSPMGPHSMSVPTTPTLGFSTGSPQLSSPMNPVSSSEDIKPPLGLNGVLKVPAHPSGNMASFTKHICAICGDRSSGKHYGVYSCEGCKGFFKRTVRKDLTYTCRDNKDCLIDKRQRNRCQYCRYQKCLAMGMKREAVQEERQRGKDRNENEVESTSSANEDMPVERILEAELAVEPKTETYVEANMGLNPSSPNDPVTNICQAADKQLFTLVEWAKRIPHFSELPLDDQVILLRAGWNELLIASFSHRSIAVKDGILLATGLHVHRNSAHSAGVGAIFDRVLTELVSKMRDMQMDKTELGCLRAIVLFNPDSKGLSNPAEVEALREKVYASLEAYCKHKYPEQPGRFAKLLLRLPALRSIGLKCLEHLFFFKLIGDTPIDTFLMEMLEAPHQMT

Experiment [6] can be described thus: ATG_M_32_TRANS: Attagene TRANS-FACTORIAL HepG2 Assay for M32 Transcription Factor (Internal Marker) (AID 2282984). To be noted: HepG2 Attagene TRANS M32 internal marker reporter. The method in brief:
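HepG2 cells transiently transfected with GAL4-UAS reporter units, dosed for 24 hours. Reporter mRNA quantified by RT-PCR, 6-FAM labelling, HpaI digestion and capillary electrophoresis; internal-marker signal fitted upward relative to DMSO.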

Experiment [7] deals with human Peroxisome Proliferator-activated Receptor delta (PPARd), PPARD (gene 5467) (UniProt Q03181). Briefly: ATG_PPARd_TRANS: Attagene TRANS-FACTORIAL HepG2 Assay for human Peroxisome Proliferator-activated Receptor delta (PPARd) (AID 2283002). Summed up:
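Fluorescence from capillary electrophoresis of labelled RT-PCR reporter fragments gives the signal; DMSO sets baseline. Cells: HepG2 transiently carrying GAL4-UAS reporter units plus chimeric nuclear receptor-Gal4 proteins, exposed to chemicals for 24 h.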

Experiment [8] deals with Peroxisome proliferator-activated receptor gamma (Homo sapiens) (UniProt P37231). Briefly: ATG_PPARg_TRANS: Attagene TRANS-FACTORIAL HepG2 Assay for human Peroxisome Proliferator-activated Receptor-gamma (PPARg) (AID 2283007). The method in brief: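 A TRANS-format multiplexed reporter assay measures activity of an exogenous chimeric NR-Gal4 protein in HepG2 cells. After 24 h of chemical exposure, reporter transcripts are amplified, fluorescently labelled and sized by capillary electrophoresis, with gain of signal scored against DMSO.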
Chain of Peroxisome proliferator-activated receptor gamma (Homo sapiens) (P37231 whole entry, looked up, the tested form may be a part): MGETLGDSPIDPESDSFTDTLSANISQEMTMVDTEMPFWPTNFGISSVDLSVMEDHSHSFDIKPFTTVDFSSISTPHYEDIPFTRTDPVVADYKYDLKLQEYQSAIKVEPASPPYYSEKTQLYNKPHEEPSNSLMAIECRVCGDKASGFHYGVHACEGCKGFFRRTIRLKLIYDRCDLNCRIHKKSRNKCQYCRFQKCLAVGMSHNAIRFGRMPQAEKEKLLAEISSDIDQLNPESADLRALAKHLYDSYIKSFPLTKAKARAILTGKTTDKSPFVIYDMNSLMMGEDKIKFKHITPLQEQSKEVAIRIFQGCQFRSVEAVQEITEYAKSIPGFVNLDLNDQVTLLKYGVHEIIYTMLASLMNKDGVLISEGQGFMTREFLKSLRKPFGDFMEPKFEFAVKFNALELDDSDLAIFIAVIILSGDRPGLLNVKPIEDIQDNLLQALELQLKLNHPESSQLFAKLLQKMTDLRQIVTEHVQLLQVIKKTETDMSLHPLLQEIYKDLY

Experiment [9] has as its target human Thyroid Receptor alpha (THRa1), THRA (gene 7067) (UniProt P10827). In words: ATG_THRa1_TRANS: Attagene TRANS-FACTORIAL HepG2 Assay for human Thyroid Receptor alpha (THRa1) (AID 2283014). Summed up:
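HepG2 cells transiently transfected with chimeric NR-Gal4 and GAL4-UAS reporter units, dosed 24 h. Reporter mRNA quantified by RT-PCR, fluorescent labeling, HpaI digestion and capillary electrophoresis; gain-of-signal fit versus DMSO.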

A short description of experiment [10]: TOX21_p53_BLA_p4_viability: Viability Assessment in the Tox21 HCT-116 p53 Agonism Beta-lactamase Assay, Phase 4 (AID 2283597).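 Also: hits lower the luminescence signal meaning cytotoxicity.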 Summed up: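 HCT-116 p53-bla cells, 4000/well, dosed after 5 h attachment and incubated 16 h at 37 °C, 5% CO2. Viability from CellTiter-Glo ATP luminescence after 30 min at room temperature, taken after the beta-lactamase read; loss of signal indicates cytotoxicity.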

A short description of experiment [11]: ACEA_ER_AUC_viability: ACEA Biosciences xCELLigence Real-Time Cell Analysis on Estrogen Receptor Agonism for Viability (AID 2283782).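 Also: continuous compound exposure with impedance area under curve over 80 h; hit means loss of impedance signal meaning reduced cell growth or viability.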 Summed up: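 T47D cells preconditioned in phenol red-free RPMI with charcoal-stripped FBS, then dosed with 8-point 1:4 series from 100 uM (up to 0.5% DMSO). Impedance monitored up to ~80 h; area-under-curve loss versus DMSO taken as viability.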

Experiment [12] can be described thus: CCTE_Harrill_HTTr_Viability_MCF7: CCTE's 6-hour Cell Viability Assessment for the High-Throughput Transcriptomics (HTTr) Platform, in MCF-7 cells cultured in DMEM + 10% fetal bovine serum, Harrill Lab (AID 2284010; active = hit-call score of the fitted dose curve at least 0.9, where 1 is the maximum; inactive = score below 0.9). The method in brief:
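MCF-7 cells in DMEM + 10% FBS, 384-well, exposed 6 h to an eight-point dilution series. Membrane integrity scored by high-content imaging of propidium iodide exclusion; bidirectional fit versus DMSO.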

Experiment [13] can be described thus: CCTE_Harrill_HTTr_Apoptosis_MCF7: CCTE's 6-hour Apoptosis Assessment for the High-Throughput Transcriptomics (HTTr) Platform, in MCF-7 cells cultured in DMEM + 10% fetal bovine serum, Harrill Lab (AID 2284011; active = hit-call score of the fitted dose curve at least 0.9, where 1 is the maximum; inactive = score below 0.9). The method in brief: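 MCF-7 cells in DMEM + 10% FBS exposed 6 h to chemicals over an eight-point dilution series. Caspase-3/7 activation imaged by high-content CellEvent Green staining; fitted bidirectionally versus DMSO.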

Experiment [14] deals with Oxysterols receptor LXR-alpha (Homo sapiens) (UniProt Q13133). In words: ATG_LXRa_TRANS: Attagene TRANS-FACTORIAL HepG2 Assay for human Liver X Receptor alpha (LXRa) (AID 2282980). Conditions: HepG2 Attagene TRANS reporter, LXRa transactivation. The method in brief: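 HepG2 cells transiently transfected with GAL4-UAS reporter units for chimeric NR-Gal4 proteins, exposed to chemicals for 24 h. Reporter mRNA quantified by RT-PCR and capillary electrophoresis; gain of signal fitted relative to DMSO.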
Chain of Oxysterols receptor LXR-alpha (Homo sapiens) (Q13133 whole entry, looked up, the tested form may be a part): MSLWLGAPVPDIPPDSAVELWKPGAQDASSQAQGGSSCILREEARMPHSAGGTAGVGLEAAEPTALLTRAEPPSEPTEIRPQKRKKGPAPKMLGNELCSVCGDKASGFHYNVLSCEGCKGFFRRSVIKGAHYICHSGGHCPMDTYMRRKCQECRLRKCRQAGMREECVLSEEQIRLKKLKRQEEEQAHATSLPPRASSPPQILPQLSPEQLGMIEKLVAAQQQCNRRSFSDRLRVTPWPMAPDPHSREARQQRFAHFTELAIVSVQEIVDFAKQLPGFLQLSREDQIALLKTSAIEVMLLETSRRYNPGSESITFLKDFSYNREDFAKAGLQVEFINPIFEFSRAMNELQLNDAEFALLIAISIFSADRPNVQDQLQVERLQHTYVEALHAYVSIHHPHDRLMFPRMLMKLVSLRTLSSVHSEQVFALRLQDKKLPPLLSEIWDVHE

Experiment [15] addresses human RAR-related Orphan Receptor gamma (RORg), RORC (gene 6097) (UniProt P51449). In words: ATG_RORg_TRANS: Attagene TRANS-FACTORIAL HepG2 Assay for human RAR-related Orphan Receptor gamma (RORg) (AID 2283011). The method in brief: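 HepG2 cells transiently transfected with GAL4-UAS reporter units and chimeric RORg-Gal4 construct; after 24 h chemical exposure, reporter mRNA measured by RT-PCR with fluorescent capillary electrophoresis, gain of signal fitted against DMSO.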

Experiment [16] deals with Retinoic acid receptor alpha (Homo sapiens) (UniProt P10276). In words: ATG_DR5_RAR_CIS: Attagene CIS-FACTORIAL HepG2 Assay for human Retinoic Acid Receptor Alpha (RARE), DR5 submotif (AID 2282934; active = hit-call score of the fitted dose curve at least 0.9, where 1 is the maximum; inactive = score below 0.9). Conditions: HepG2 Attagene cis-factorial RARE DR5 reporter, mRNA; actives raise or lower the signal. Summed up:
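After 24 h of chemical exposure, transiently transfected HepG2 cells were lysed for total RNA; the DR5-regulated reporter transcript was quantified via RT-PCR and capillary electrophoresis, with activity fitted bidirectionally against DMSO.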

Experiment [17] can be described thus: ATG_M_19_TRANS: Attagene TRANS-FACTORIAL HepG2 Assay for M19 Transcription Factor (Internal Marker) (AID 2282974). To be noted: HepG2 Attagene TRANS-FACTORIAL M19 internal marker reporter. Summed up: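 Cells: human HepG2, transiently transfected with multiplexed reporter transcription units. Exposure: 24 h. Detection: RT-PCR of reporter mRNA with capillary electrophoresis. Analysis: gain-of-signal vs DMSO.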

Experiment [18] deals with Estrogen-related receptor gamma (Homo sapiens) (UniProt P62508). In words: ATG_ERRg_TRANS: Attagene TRANS-FACTORIAL HepG2 Assay for human Estrogen-Related Receptor gamma (ERRg) (AID 2282977).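 Also: hits increase reporter signal over DMSO so potencies reflect activators.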 Conditions: HepG2 Attagene TRANS reporter, ERRg transactivation. Summed up: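 HepG2 cells transiently transfected with multiplexed GAL4-UAS reporter units driven by chimeric NR-Gal4 proteins; 24 h exposure. Reporter mRNA quantified by RT-PCR, fluorescent labelling, HpaI digestion and capillary electrophoresis; gain of signal vs DMSO.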

The target in experiment [19] is human RAR-related Orphan Receptor beta (RORb), RORB (gene 6096) (UniProt Q92753). Briefly: ATG_RORb_TRANS: Attagene TRANS-FACTORIAL HepG2 Assay for human RAR-related Orphan Receptor beta (RORb) (AID 2283010). Summed up: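 HepG2 cells transiently transfected with GAL4-UAS reporter units expressing chimeric NR-Gal4 protein; reporter mRNA measured 24 h after dosing by RT-PCR, 6-FAM labelling and capillary electrophoresis. Gain-of-signal fitted relative to DMSO baseline.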
Chain of human RAR-related Orphan Receptor beta (RORb), RORB (gene 6096) (Q92753 whole entry, looked up, the tested form may be a part): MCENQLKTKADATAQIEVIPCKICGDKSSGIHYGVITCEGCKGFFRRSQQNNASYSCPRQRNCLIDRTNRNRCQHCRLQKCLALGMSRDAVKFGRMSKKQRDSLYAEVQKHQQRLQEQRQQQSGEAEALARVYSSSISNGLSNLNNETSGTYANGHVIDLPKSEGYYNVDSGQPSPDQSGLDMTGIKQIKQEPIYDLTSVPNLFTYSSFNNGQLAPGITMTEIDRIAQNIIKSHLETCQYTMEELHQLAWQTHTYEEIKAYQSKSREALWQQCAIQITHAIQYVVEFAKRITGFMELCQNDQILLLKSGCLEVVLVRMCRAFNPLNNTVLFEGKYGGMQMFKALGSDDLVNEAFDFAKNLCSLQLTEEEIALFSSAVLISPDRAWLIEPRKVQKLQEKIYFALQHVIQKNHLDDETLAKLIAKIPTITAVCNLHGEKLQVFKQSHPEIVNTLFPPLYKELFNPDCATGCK

“And” between values parts separate entries of the source, which are not always exact repeats. Equal entries are not always repeated. Results filed as inconclusive are left out. Where a structure was tested more than once in an assay, its records may differ in their call. The source made the active and inactive calls. The calls were made as follows, unless noted: active = hit-call score of the fitted dose curve at least 0.9, where 1 is the maximum; inconclusive = response in the unintended direction; inactive = score below 0.9.

Chain of human Peroxisome Proliferator-activated Receptor delta (PPARd), PPARD (gene 5467) (Q03181 whole entry, looked up, the tested form may be a part): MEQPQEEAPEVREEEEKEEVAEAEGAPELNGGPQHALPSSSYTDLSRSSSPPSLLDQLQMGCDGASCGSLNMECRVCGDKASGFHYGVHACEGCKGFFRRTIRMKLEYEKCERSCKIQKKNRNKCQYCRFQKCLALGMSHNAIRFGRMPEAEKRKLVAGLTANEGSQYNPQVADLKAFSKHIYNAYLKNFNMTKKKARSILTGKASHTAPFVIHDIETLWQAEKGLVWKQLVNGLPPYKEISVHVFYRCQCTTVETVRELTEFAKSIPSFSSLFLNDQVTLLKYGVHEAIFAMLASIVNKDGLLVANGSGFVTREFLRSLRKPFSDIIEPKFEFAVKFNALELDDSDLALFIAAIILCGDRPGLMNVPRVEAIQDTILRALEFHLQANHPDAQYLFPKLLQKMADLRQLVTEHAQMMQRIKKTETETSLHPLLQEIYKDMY
Chain of human Thyroid Receptor alpha (THRa1), THRA (gene 7067) (P10827 whole entry, looked up, the tested form may be a part): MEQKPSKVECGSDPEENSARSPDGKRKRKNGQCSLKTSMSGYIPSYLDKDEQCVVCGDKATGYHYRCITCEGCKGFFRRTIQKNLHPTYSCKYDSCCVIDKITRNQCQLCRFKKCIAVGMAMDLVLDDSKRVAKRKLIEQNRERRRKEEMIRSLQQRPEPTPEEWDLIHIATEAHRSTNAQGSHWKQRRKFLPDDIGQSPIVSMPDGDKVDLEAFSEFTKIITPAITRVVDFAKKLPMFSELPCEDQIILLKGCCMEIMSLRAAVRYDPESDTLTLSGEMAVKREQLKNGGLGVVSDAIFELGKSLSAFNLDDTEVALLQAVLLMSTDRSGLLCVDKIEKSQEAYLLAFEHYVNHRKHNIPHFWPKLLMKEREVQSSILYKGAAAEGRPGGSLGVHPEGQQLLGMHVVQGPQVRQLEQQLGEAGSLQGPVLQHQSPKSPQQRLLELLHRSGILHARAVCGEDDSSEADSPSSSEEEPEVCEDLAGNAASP
Chain of Nuclear receptor subfamily 1 group I member 3 (Homo sapiens) (Q14994 whole entry, looked up, the tested form may be a part): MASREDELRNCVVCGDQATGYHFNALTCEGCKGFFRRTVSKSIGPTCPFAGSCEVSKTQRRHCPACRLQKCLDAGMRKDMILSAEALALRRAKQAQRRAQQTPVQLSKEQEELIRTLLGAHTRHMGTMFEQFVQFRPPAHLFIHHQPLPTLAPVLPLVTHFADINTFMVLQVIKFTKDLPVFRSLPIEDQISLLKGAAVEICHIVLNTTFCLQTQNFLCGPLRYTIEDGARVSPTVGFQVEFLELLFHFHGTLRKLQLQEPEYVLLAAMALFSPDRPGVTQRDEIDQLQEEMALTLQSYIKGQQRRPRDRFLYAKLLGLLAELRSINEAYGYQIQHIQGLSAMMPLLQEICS
Chain of human RAR-related Orphan Receptor gamma (RORg), RORC (gene 6097) (P51449 whole entry, looked up, the tested form may be a part): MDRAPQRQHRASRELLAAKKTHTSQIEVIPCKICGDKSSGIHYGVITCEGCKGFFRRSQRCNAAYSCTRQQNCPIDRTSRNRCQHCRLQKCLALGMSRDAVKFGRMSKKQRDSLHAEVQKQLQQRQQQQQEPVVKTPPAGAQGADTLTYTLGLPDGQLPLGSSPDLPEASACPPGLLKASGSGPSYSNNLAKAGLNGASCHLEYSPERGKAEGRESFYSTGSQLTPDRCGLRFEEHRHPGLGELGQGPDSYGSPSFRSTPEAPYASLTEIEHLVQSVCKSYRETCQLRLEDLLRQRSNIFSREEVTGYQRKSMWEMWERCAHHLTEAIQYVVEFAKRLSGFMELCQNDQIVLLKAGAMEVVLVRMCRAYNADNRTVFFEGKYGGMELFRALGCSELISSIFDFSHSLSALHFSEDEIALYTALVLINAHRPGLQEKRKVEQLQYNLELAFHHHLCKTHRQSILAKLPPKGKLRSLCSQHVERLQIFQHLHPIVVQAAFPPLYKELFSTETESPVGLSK

Regarding `c1cc[c]([Bi]([c]2ccccc2)[c]2ccccc2)cc1`, the outcome in experiment [1], in experiment [2], in experiment [3] and in [5] was inactive. Moreover, the AC50 – broadly, the concentration giving half of the maximal activity seen – in experiment [4] is 37.9 µM (active).
In the case of `CCCCCC[C@@H](O)C/C=C\CCCCCCCC(=O)O`, the result in experiment [6], in experiment [5], in experiment [9], in experiment [10], in experiment [11] and in [12] was inactive. Besides, the outcome in [13] was inactive. The AC50 in experiment [4] was 108 µM (active); in experiment [7], 27.3 µM (active); in [8] it was 27.4 µM (active); in [10] it was 40.5 µM (active) and 27.9 µM (active).
`COc1cccc(OC)c1C(=O)O`: the compound was called inactive in [1], in [14], in [15], in experiment [10] and in [11].
Regarding `CCOc1ccc2c(c1)C(C)CC(C)(C)N2` (centres undefined), the compound was classed as inactive in experiment [16], in experiment [1], in experiment [17], in [3], in [4] and in experiment [7]. Moreover, in [8], the result was inactive. Also, the AC50 in experiment [14] is 14.5 µM (active).
Regarding `CCCc1c(OCCCCc2nn[nH]n2)ccc(C(C)=O)c1O`, the outcome in [14], in experiment [6], in [7], in experiment [5], in experiment [9] and in [10] was inactive. Besides, the outcome in [12] and in experiment [13] was inactive. For the same compound, the AC50 is 50.4 µM (active) in experiment [4] and 5.65 µM (active) in experiment [8].
In the case of `CC/C=C\CCO`, the outcome in [17], in experiment [18], in experiment [3], in experiment [6], in [19] and in [15] was inactive. Further, the result in [5], in experiment [12] and in experiment [13] was inactive.
In the case of `C=CC(C)(CCC=C(C)C)OC(=O)c1ccccc1` (centres undefined), the result in experiment [16], in experiment [6], in experiment [4] and in experiment [9] was inactive. Also, the AC50 in experiment [11] is 72.6 µM (active).
With `CC1=CCCC(C)(C)C12CCC(C)O2` (centres undefined), the call in experiment [17], in experiment [2], in experiment [14], in [19] and in experiment [10] was inactive. In addition, the AC50 in experiment [11] was 60.7 µM (active).
